# Compounds with a hit are over-represented: about 1.4% of the library has one in this group of screens.
# BRCA1 expr act: activators of BRCA1 expression | MCF7-BRCA1-FFLuc reporter, luminescence, 48 h; response scale: scaled: vehicle 0%, 10 µM genistein 100% | Potency, µM (highest dose often 46.1 µM), for inactives: at the top dose activation, usual class: activators | 380,000 tested, 1.1% active; also: nearly all actives have a fitted effect of over 80% in size
#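 Luminescence from a BRCA1-driven firefly luciferase in MCF7 cells was the read-out, taken 15 min after substrate addition following 48 h compound exposure at 37 °C. Data were normalized to a 10 microM genistein control and DMSO vehicle.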
# EPAC1 agonist: agonists of human EPAC1. O95398. AID 720707. EPAC1 agonist qHTS, biochemical assay; response scale: 100% = response to 6.5 mM cAMP. 360,000 tested, 0.073% active. Potency, µM (top dose mostly 154 µM), without a hit: at the top dose activation, most hits filed as activators; also: nearly all actives have a fitted effect of over 60% in size
#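 Normalized to 6.5 mM cAMP, activity reflects EPAC1-catalysed release of BODIPY-GDP from Rap1B, followed kinetically over 30 min at 480 nm excitation, 540 nm emission. Reaction contained 100 nM EPAC1, 250 nM Rap1B-BODIPY-GDP, 50 uM GDP.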
# EPAC2 antag: antagonists of human EPAC2. Potency, µM (top dose mostly 114 µM), without a hit: at the highest dose activity, negative = inhibition, usual class: inhibitors. 360,000 tested, 0.18% active. EPAC2 GEF exchange of Rap1B-BODIPY-GDP, fluorescence; also: % is scaled to controls: 0 for no effect and ±100 for the full control effect; nearly all actives have a fitted effect of over 45% in size
# EPAC1 antagonist: blocks human EPAC1 exchange factor. O95398. EPAC1 GEF assay, Rap1b-BODIPY-GDP exchange fluorescence. Potency, µM (doses to about 115 µM), without a hit: at the top dose activity change, negative = inhibition, hits mostly inhibitors. 360,000 tested, 0.14% active;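 also: plate controls were vehicle for no effect and positive control for full effect; nearly all actives have a fitted effect of over 50% in size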
# USP1 inh: inhibitors of human USP1/UAF1 deubiquitinase; 390,000 tested, 0.23% active; O94782; recombinant USP1/UAF1, Ub-Rhodamine cleavage fluorescence; Potency, µM (highest dose often 57.1 µM), inactives show top-dose activity change, negative = inhibition, most hits filed as inhibitors; also: % is scaled to controls: 0 for no effect and ±100 for the full control effect; nearly all actives have a fitted effect of over 60% in size
#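 USP1/UAF1 complex (1 nM) preincubated 15 min at room temperature with compound, then Ub-Rho substrate (150 nM final) added. Kinetic fluorescence at 480/540 nm over 6 reads at 60 s intervals; 50 mM HEPES pH 7.8, 0.5 mM EDTA, 0.1 mg/ml BSA, 1 mM TCEP, 0.01% Tween-20.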
# EPAC2 ag: EPAC2 (human) agonism; 360,000 tested, 0.079% active; Potency, µM (titrated, usually from 154 µM), for inactives: at the highest dose activation, most hits filed as activators; Q8WZA2; AID 720711; EPAC2 activation, biochemical qHTS; response scale: 100% = 6.5 mM cAMP response; also: nearly all actives have a fitted effect of over 50% in size
#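 Compounds were added across a concentration range to EPAC2 (100 nM), RAP1B-BODIPY-GDP (250 nM) and GDP (50 uM). After 5 min at room temperature, fluorescence was recorded at 5-min intervals for 30 min.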
# The depositor's hits bear a star; ? = inconclusive; · = not tested or not shown; [ ] = remark or other dose. Calls follow the shape of the dose curve; as a rule, active = well fitted curve in the direction sought with a large enough effect; inconclusive = small, poorly fitted or top-dose-only effect, or another doubt; inactive = no such curve, though single readings can be large; an effect the other way counts as inactive or inconclusive. Potency is read from the fitted curve at half-maximal effect.
SMILES,BRCA1 expr act,EPAC1 agonist,EPAC2 antag,EPAC1 antagonist,USP1 inh,EPAC2 ag
Cc1cc(C)c2nc(NNC(=O)c3cc(=O)c4ccccc4o3)sc2c1,-19%,-26%,6%,-1%,28µM*,-1%
CCC(C(=O)N1CCN(c2cc(Cl)ccc2C)CC1)n1nc(C)c2sc3ccccc3c2c1=O (stereo not given),·,·,·,·,6%,·
CCOc1ccc(NC(=O)CN(C)C(=O)c2cc(C3CC3)nn2-c2ccccc2)cc1OCC,-39%,32µM*,-15%,-7%,-11%,-8%
Nc1ccc(-c2nnc(-c3ccc(N)cc3)o2)cc1,5.6µM*,-7%,-3%,-20%,-13%,3%
O=C(/C=C/c1cccc(Cl)c1)NCc1cccs1,60%,4%,-1%,-13%,-9%,6%
NNC(=O)C=C1CCN(c2ncc(C(F)(F)F)cc2Cl)CC1,32%,-9%,13%,7%,-20%,0%
CC(C)(C)c1nnc(NC(=O)c2ccc3c(c2)OCO3)s1,?,0%,5%,6%,-15%,11%
CC(C)(C)c1ccc(OCCC(=O)OCC(=O)Nc2ccc(N3CCOCC3)cc2)cc1,-39%,71µM*,-2%,-17%,-22%,-15%
COc1ccc(NC(=O)c2cccs2)c([N+](=O)[O-])c1,5.6µM*,4%,?,-6%,-4%,-17%
NS(=O)(=O)c1ccc2c(c1)C1C=CCC1C(C1CC=CCC1)N2 (stereo not given),-1%,0%,12%,71µM*,-24%,5%
CC(=O)C1=CCC(c2ccccc2)N(Cc2ccccc2)C1 (stereo not given),·,13%,?,-8%,·,9%
CN(C)c1ccc(/C=C/C(=O)c2ccc(O)cc2)cc1,72%,?,32%,48%,25µM*,21%
Cc1csc(SCC(=O)NC2CCS(=O)(=O)C2)n1 (stereo not given),0%,0%,-6%,-26%,7%,9%
Cc1nn(C)c(C)c1CNC(=O)Nc1cccc(Cl)c1,4µM*,1%,-3%,-2%,-9%,7%
COc1ccccc1CCNC(=O)CSCC(=O)Nc1ccccc1F,-7%,0%,2%,4%,-4%,6%
CC(NC(=O)c1cc(COc2ccc(-n3cncn3)cc2)on1)c1ccc(F)cc1 (stereo not given),13µM*,-1%,-6%,10%,1%,17%
COc1ccccc1CCNC(=O)C1(C)CC1(Cl)Cl (stereo not given),1%,1%,-3%,9%,-23%,5%
CCOc1ccc(-c2csc(C3COc4ccccc4O3)n2)cc1 (stereo not given),10µM*,7%,-2%,-2%,-3%,-6%
COc1ccc(N/N=C(\C#N)C(=N)N2CCCCC2)cc1,7.9µM*,-8%,-1%,12%,-21%,4%
Nc1c(C(=O)Nc2ccc3c(c2)OCCO3)nnn1Cc1ccc(F)cc1,8.9µM*,-7%,10%,0%,-10%,-3%
Nc1nc(SCc2ccccc2)sc1C(=O)N1CCCCC1,2.2µM*,1%,0%,-2%,-6%,19%
CC(=O)Nc1ccc(N2C(=O)c3cccc4c(O)ccc(c34)C2=O)cc1,-15%,89µM*,417%,?,28µM*,112µM*
Cc1ccc(-c2csc3ncnc(Sc4nnnn4-c4ccccc4)c23)cc1,-51%,·,·,·,·,·
CCOC(=O)c1ccc(N2C(=O)C3CCCN3C2=S)cc1 (stereo not given),6%,2%,1%,10%,-24%,1%
O=[N+]([O-])c1nn(-c2ccc3c(c2)OCCO3)n(O)c1=Nc1ccc(Cl)cc1,-81%,1%,7%,11%,-9%,1%
O=S(=O)(Nc1cc(Sc2ncn[nH]2)c(O)c2ccccc12)c1ccccc1,-99%,5%,?,?,2.2µM*,26%
CCSc1nnc(NC(=O)c2cc3c(s2)CCCC3)s1,7.9µM*,2%,5%,2%,-2%,6%
